Among the data in PubChem BioAssay (Tox21) are Potency and activity, negative = inhibition values, retold here.

Records with an inconclusive call do not appear. Where a call stands in place of a potency, no number is given. Unmarked numbers belong to inactive results. Activity calls are given as the source filed them. Calls come from the whole dose curve; as a rule, active = well fitted inhibition curve with a large enough effect in the signal ratio in the repeat runs (not every such curve was filed as active); inconclusive = weak or mixed curves, or effect the other way; inactive = no such curve, though single readings can be large or run the other way; the % refers to the signal ratio.
Potency is the fitted concentration of half-maximal effect.

In the assay the target is Estrogen receptor beta (Homo sapiens) (UniProt Q92731). The assay is described as follows: qHTS assay to identify small molecule antagonists of the estrogen receptor beta (ER-beta) signaling pathway (AID 1259378). The following applies: ER-beta-UAS-bla HEK293T, beta-lactamase FRET ratio, 16 h; series mostly up to 92.4 µM. The text has this: National Center for Advancing Translational Sciences [NCATS]
Sequence of Estrogen receptor beta (Homo sapiens) (Q92731 whole entry, looked up): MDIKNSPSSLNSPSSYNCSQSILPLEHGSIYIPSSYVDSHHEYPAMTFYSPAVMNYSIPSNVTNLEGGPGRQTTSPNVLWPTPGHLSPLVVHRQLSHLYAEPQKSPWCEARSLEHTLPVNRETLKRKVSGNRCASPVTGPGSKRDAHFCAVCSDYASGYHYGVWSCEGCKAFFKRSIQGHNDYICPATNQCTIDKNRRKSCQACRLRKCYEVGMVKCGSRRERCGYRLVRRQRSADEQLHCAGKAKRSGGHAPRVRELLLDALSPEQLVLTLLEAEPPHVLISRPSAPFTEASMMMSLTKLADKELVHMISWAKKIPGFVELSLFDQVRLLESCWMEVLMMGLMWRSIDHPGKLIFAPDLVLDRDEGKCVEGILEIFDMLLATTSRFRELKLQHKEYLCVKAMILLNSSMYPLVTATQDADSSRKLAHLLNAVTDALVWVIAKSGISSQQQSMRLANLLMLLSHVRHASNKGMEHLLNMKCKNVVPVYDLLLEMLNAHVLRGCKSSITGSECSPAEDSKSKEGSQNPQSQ
NIH Chemical Genomics Center [NCGC]
U.S. Environmental Protection Agency [EPA]
National Institutes of Environmental Health Sciences [NIEHS]
National Toxicology Program [NTP]
U.S. Food and Drug Administration [FDA]
Estrogen receptor (ER), a nuclear hormone receptor, plays an important role in development, metabolic homeostasis and reproduction. Two subtypes of ER, ER-alpha and ER-beta, have similar expression patterns with some uniqueness in both types. Endocrine disrupting chemicals (EDCs) and their interactions with steroid hormone receptors like ER causes disruption of normal endocrine function. To identify the compounds that inhibit ER signaling, an ER-beta-UAS-bla GripTite cell line (Life Technologies, Madison, WI, USA) containing a beta-lactamase reporter gene under the control of an UAS response element was used to screen Tox21 10K compound library.
Tox21 Assay Protocol Summary:
ER-beta-UAS-bla HEK293T cells were dispensed at 2,000 cells/4 uL of assay medium containing 2% charcoal stripped FBS per well into black wall/clear-bottom 1536-well plates using a Multidrop Combi (ThermoFisher Scientific, Waltham, MA) dispenser. After the assay plates were incubated at a 37C and 5% CO2 for 6 hr, 23 nL of compounds dissolved in DMSO, positive controls or DMSO only was transferred to the assay plate by a Pintool station (Kalypsys, San Diego, CA), followed by addition of 1 uL (1nM as final concentration) of 17-beta-estradiol (E2) in assay medium using a BioRAPTR FRD (Flying Reagent Dispenser, Aurora Discovery, San Diego, CA). The plates were incubated at 37C and 5% CO2 for 16 hr. Then 1 uL of LiveBLAzerTM B/G FRET substrate was added using a Flying Reagent Dispenser, the plates were incubated at room temperature for 2 hours, and fluorescence intensity was measured by an Envision plate reader (PerkinElmer, Shelton, CT).
On to `CCCCCCCCCCCCCCC1CO1` (stereo not given), for which the Potency entry was “inactive”.

For the molecule `Cn1c(N)nc2nc[nH]c2c1=O`, the Potency result was “inactive”.

Consider `S=C(S)NCCNC(=S)S`, for which the Potency result is “inactive”.

Consider `CC[C@]12CCCN3CCc4c(n(c5ccccc45)C(=O)C1)[C@@H]32`, for which the Potency entry was “inactive”.

Turning to `CC(C)(C)c1cc(CCC(=O)OCC(COC(=O)CCc2cc(C(C)(C)C)c(O)c(C(C)(C)C)c2)(COC(=O)CCc2cc(C(C)(C)C)c(O)c(C(C)(C)C)c2)COC(=O)CCc2cc(C(C)(C)C)c(O)c(C(C)(C)C)c2)cc(C(C)(C)C)c1O`, the Potency result is “inactive”.

In the case of `O=[N+]([O-])c1cc[n+]([O-])cc1`, the Potency is 43.3 µM (active).

Turning to `OC(CCN1CCCCC1)(c1ccccc1)C1CCCCC1` (stereo not given), the Potency entry is “inactive”.

Turning to `CC(O)C1CCCCC1` (stereo not given), the Potency result is “inactive”.

`CC(=O)SCc1ccco1`: the Potency result was “inactive”.

In the case of `CC(C)CCCC(C)CCO` (stereo not given), the Potency entry is “inactive”.

`Oc1ccc(O)c2c(O)cccc12`: the Potency result is “inactive”.

In the case of `Nc1ccc(C(=O)N2CC3CC(CN(Cc4ccccc4)C3)C2)cc1`, the Potency entry was “inactive”.

On to `OCCC1CCCCN1` (stereo not given), for which the Potency entry is “inactive”.

On to `Cc1occc1S`, for which the Potency entry is “inactive”.

With `Cc1ccc(C(=O)C(C)CN2CCCCC2)cc1` (stereo not given), the Potency entry was “inactive”.

`CCOC(=O)C1=C(C)NC(C)=C(C(=O)OC)C1c1cccc([N+](=O)[O-])c1` (stereo not given): the Potency result is “inactive”.

Regarding `O=C(CCN1CCN2CCCC2C1)N1c2ccccc2Sc2ccc(Cl)cc21` (stereo not given), the activity, negative = inhibition was -12.6% [at 19 µM].

In the case of `CCCCCCCCCO`, the Potency result is “inactive”.

Turning to `CN(C)CCCNCCCN`, the Potency result was “inactive”.

Regarding `CN1CCN(C2=Nc3ccccc3Sc3ccc(Cl)cc32)CC1`, the Potency result is “inactive”.

For `CCCCOc1cc(C(=O)OCCN(CC)CC)ccc1N`, the Potency result is “inactive”.

Consider `CCN(CC)CCc1nc(-c2ccccc2)no1`, for which the Potency entry is “inactive”.

For `N[C@H]1C(O)O[C@H](CO)[C@H](O)[C@@H]1O` (stereo not given in full), the Potency result is “inactive”.

As to `Cc1c(Cn2ccnc2)c2ccccc2n1CCC(=O)O`, the Potency entry was “inactive”.

For `CC(=O)CC(=O)c1ccccc1`, the Potency entry was “inactive”.

As to `CC(C)c1ccccc1C(C)C`, the Potency entry was “inactive”.

Turning to `O=C=NC1CCC(CC2CCC(N=C=O)CC2)CC1` (stereo not given), the Potency result is “inactive”.

`CCCCCOC(=O)COc1cc(N2C(=O)C3=C(CCCC3)C2=O)c(F)cc1Cl`: the Potency entry was “inactive”.

Consider `c1ccc(CNCc2ccccc2)cc1`, for which the Potency result was “inactive”.

For `COC(=O)C(C)=O`, the Potency entry is “inactive”.

On to `O=C(Nc1ccccc1)OCC(CN1CCCCC1)OC(=O)Nc1ccccc1` (stereo not given), for which the Potency is 26.6 µM (active).

As to `Cc1ccc(C(N)=O)cc1N`, the Potency entry is “inactive”.

Take `C=Cc1c(C)c2cc3[nH]c(cc4nc(cc5nc(cc1[nH]2)C(C)=C5CCC(=O)O)C(CCC(=O)O)=C4C)c(C)c3C=C`: the Potency result is “inactive”.

As for `CCN(CC)CCOC(=O)C1(c2ccccc2)CCCC1`, the Potency result is “inactive”.

As to `Cc1ccccn1`, the Potency result is “inactive”.

In the case of `CC[C@H](C)[C@H](N)C(=O)O`, the Potency entry was “inactive”.

As to `CC(C)CCCCCCOC(=O)c1ccc(C(=O)OCCCCCCC(C)C)c(C(=O)OCCCCCCC(C)C)c1`, the Potency result is “inactive”.

For `CNS(=O)(=O)Cc1ccc2[nH]cc(CCN(C)C)c2c1`, the Potency result is “inactive”.

For the molecule `CCOC(=O)CC(=O)c1cc(F)c(Cl)nc1Cl`, the Potency entry was “inactive”.

On to `O=C(NN1CCCC1)NS(=O)(=O)c1ccc(Cl)cc1`, for which the Potency result is “inactive”.
